Screening data deposited in PubChem BioAssay by National Center for Advancing Translational Sciences (NCATS).
D1 antagonist = human D1 dopamine receptor antagonism. P21728. HEK293 TREx D1 cells, calcium flux, dopamine EC80; hits give low values. activity change, negative = inhibition, % at 10 µM. 360,000 compounds, 3.2% hits; in the data active means activity change below about -30%
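Calcium flux readout: force-coupled, inducible Hek293 Trex D1 line, cells induced overnight at 30 C with tetracycline, dye-loaded 30–90 min at RT. Antagonism scored against EC80 dopamine challenge given 180 s after compound.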
TRHR ag = TRH receptor (human) agonism | P34981 | activation, % at 2 µM | TRHR cells, calcium flux fluo-8, FDSS agonist mode | 360,000 compounds, 0.18% hits
Target sequence (P34981 whole entry, looked up): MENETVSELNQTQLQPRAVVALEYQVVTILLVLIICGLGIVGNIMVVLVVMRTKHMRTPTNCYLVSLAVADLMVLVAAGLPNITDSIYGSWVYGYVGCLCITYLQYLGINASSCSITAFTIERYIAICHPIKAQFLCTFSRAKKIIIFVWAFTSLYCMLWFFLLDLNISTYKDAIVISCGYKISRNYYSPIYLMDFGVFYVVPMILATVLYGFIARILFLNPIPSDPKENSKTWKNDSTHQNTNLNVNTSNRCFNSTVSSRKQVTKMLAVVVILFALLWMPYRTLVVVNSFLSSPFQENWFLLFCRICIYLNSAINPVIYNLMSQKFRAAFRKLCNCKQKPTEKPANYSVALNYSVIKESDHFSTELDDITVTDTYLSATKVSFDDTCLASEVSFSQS
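Agonist-mode FDSS calcium read (Ex 480/Em 530, 1 s cycles) in 1536-well TRHR cells with fluo-8 dye, after 10-cycle baseline and 23 nL compound addition; TRH at EC20 (10 nM final) added afterwards for the enhancer phase.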
D1 potentiator = potentiators of human D1 dopamine receptor; P21728; HEK293 TREx D1 cells, calcium flux, dopamine EC20 potentiation; potentiation, % at 10 µM; 360,000 compounds, 0.036% hits; in the data active means potentiation above about 30%
TRHR enhancer = TRH receptor (human) allosteric enhancement. TRHR cells, fluo-8 calcium fluorescence, EC20 TRH enhancement. enhancement, % at 2 µM. 360,000 compounds, 0.66% hits; in the data active means enhancement above about 30%
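Enhancer read-out: after compound pinning and an initial kinetic agonist-mode read, an EC20 of TRH (10 nM final) was injected and fluo-8 calcium signal (Ex 480/Em 530) followed at 1 s/cycle for 100 cycles in TRHR-expressing cells.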
D1 agonist = agonists of human D1 dopamine receptor. P21728. HEK293 T-REx D1 cells, calcium flux, agonist mode. activation, % at 2 µM. 360,000 compounds, 1% hits. AID 504660
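Agonism was scored from calcium flux recorded over 180 s (1 read/s) after pintool compound addition, following a 10-cycle baseline. Cells were inducible force-coupled HEK293 TREx D1, plated overnight at 30 C and loaded with no-wash calcium dye.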
A number is an active result; - = inactive; . = no result given; ! = not active in a repeat. The list is not random: actives were taken first. Their share in the collection is about 4.7%. Unless noted, no stated cut-off is given here; in the data, active means activation above about 30%; inactive means the rest.

SMILES	D1 antagonist	TRHR ag	D1 potentiator	TRHR enhancer	D1 agonist
C/C(=N\NS(=O)(=O)c1ccccc1)c1cc(Cl)cc(Cl)c1O	-	-	-	-	-
Cc1ccc(-n2c(SCC(=O)N3CCOCC3)nc(O)c(Cc3ccccc3)c2=O)cc1	-31	-	-	-	-
C[C@@H](NC(=O)Cn1ccc(NC(=O)OCc2ccccc2)nc1=O)c1cccc2ccccc12	-33	-	-	-	-
Brc1ccc(-c2noc(COc3ccc4ccccc4c3)n2)o1	-52	-	-	-	-
CCC(C(=O)OCc1cc(=O)n2nc(C)sc2n1)c1ccccc1 (centres undefined)	-	-	-	-	-
COc1ccc2nc(NC(=O)CSc3ccccc3)sc2c1	-	-	-	32	-
Cc1ccc(C)c(N=Nc2ccc(O)c3ncccc23)c1	-71	-	-	-	-
COc1cc(/C=C(/C#N)C(=O)Nc2ccc(C)cc2)ccc1Oc1nc(Cl)ncc1F	-31	-	-	-	-
Cn1c(=O)c2c(nc(OCc3ccc4c(c3)OCO4)n2Cc2ccccc2Cl)n(C)c1=O	-	-	-	-	-
O=C(C1=C[C@@H](c2csc3ccccc23)C[C@@H](OCc2ccc(CO)cc2)O1)N1CCN(Cc2ccccc2)CC1	-	-	-	31	-
O=[N+]([O-])c1cc(S(=O)(=O)N2CCCC2)ccc1OCCOc1ccccc1	-	-	.	-	35
O=C(Nc1c2c(nn1-c1ccc(F)cc1)CS(=O)(=O)C2)c1ccc2c(c1)OCO2	-	-	-	-	-
Cc1cccc2sc(N(CCCN(C)C)C(=O)CN3C(=O)c4ccccc4C3=O)nc12	-	-	-	-	33
CCOC(=O)c1c(C)[nH]c(C)c1S(=O)(=O)NCC(=O)Nc1cccc(SC)c1	-	-	-	-	-
CC(=O)N1c2ccc(S(=O)(=O)NCCC(=O)NC3CCCC(C)C3C)cc2CC1C (centres undefined)	-39	-	-	-	-
O=C(O)c1ccc2c(=O)[nH]c(CCl)nc2c1	-	-	-	33.4	-
O=C(CCCn1c(=O)c2cccn2c2ccccc21)Nc1cccc(Cl)c1	-32	-	-	-	-
COc1ccc(C2C(=O)N(C3CCC(C)CC3)CC(=O)N2Cc2ccccc2Cl)cc1OC (centres undefined)	-	-	-	-	-
CC(=O)Nc1nc(C)c(CCC2OCCO2)c(=O)[nH]1	-	-	-	-	-
O=C(Nc1cc(-c2ccc(F)c(F)c2)no1)c1ccccc1F	-	-	-	-	-
O=C(C1CCC1)N1CCN(c2cccc(C(F)(F)F)c2)CC1	-54	-	-	-	-
CCOC(=O)C(NC(C)=O)C(=O)Nc1ccc(C(C)C)cc1 (centres undefined)	-	-	-	39	-
COc1ccc(Cl)cc1Nc1ccc2cc(S(=O)(=O)N3CCCCC3)ccc2n1	-	-	-	-	-
COC(=O)c1ccc(N)c(N=CC2=C(O)CC(C)(C)CC2=O)c1	-	-	-	-	-
CC(=O)Nc1ccc2c(c1)OCCOCCOc1cc(NC(C)=O)ccc1OCCOCCOCCO2	-70	-	-	-	-
SMILES	D1 antagonist	TRHR ag	D1 potentiator	TRHR enhancer	D1 agonist
Fc1ccccc1Nc1nc2ccccc2n2nnnc12	-	-	-	-	-
COc1ccccc1NC(=O)CSc1n[nH]c(-c2cccnc2)n1	-	-	-	-	-
CC(OC(=O)C1CCN(c2ccc(C(F)(F)F)cn2)CC1)C(=O)Nc1ccc(S(N)(=O)=O)cc1 (centres undefined)	-	-	-	-	-
c1ccc2sc(NCC3CCCO3)nc2c1 (centres undefined)	-	-	-	-	-
CN(C)CCCN(C(=O)C1=COCCO1)c1nc2ccc(Br)cc2s1	-41	-	-	-	68
Cc1ccccc1OCC(=O)OCC(=O)Nc1cc(S(=O)(=O)N2CCCCC2)ccc1Cl	-96.3	-	-	-	-
N#Cc1nc(Nc2cc(F)cc(F)c2)c2ncn(CC(F)F)c2n1	-	-	-	-	-
Clc1ccc(SCCOCCN2CCCCC2)cc1	-	-	-	-	-
CC(C)C[C@@H](CSc1ccccc1)N1CCN(CCc2ccccc2)CCC1=O	-	-	-	-	-
COc1ccc(CNC(=O)Cn2nc(N3CCN(c4ccccc4)CC3)ccc2=O)c(OC)c1	-	-	-	-	-
CCOC(=O)C1CCCN(C(=O)c2cc3cc(Br)ccc3oc2=O)C1 (centres undefined)	-	-	-	31	-
CC1CCCCN1S(=O)(=O)c1ccc(C(=O)N(CCCN(C)C)c2nc3ccc(Br)cc3s2)cc1 (centres undefined)	-32	-	-	-	-
Cc1ccc(NC(=O)CSc2n[nH]c(-c3cccnc3)n2)c(Br)c1	-32	-	.	-	-
CCCc1cc(=O)[nH]c(SCC(=O)N2CC3(C)CC2CC(C)(C)C3)n1 (centres undefined)	-46.9	-	.	-	-
COc1cc(C2/C(=C(\O)c3ccc4c(c3)OCCO4)C(=O)C(=O)N2Cc2ccco2)ccc1O (centres undefined)	-	-	-	-	-
N#Cc1ccccc1S(=O)(=O)N1CCN(c2nc(-c3cccnc3)nc3ccccc23)CC1	-	-	-	-	-
Fc1cccc(Nc2cc(-n3cccn3)ncn2)c1	-44.6	-	-	-	-
COc1ccc([N+](=O)[O-])cc1Nc1c2ccccc2nc2ccccc12	-41	-	-	-	-
Cc1oc2ncn(CC(C)C)c(=O)c2c1C(=O)NCCCN(Cc1ccccc1)C(C)C	-	-	-	-	-
O=C(/C=C/c1cn(CC(O)CN2CCCCC2)c2ccccc12)c1ccccc1 (centres undefined)	-50	-	-	-	31
COc1ccc(-c2c(-c3ccccc3)c(C(=O)C(=O)NCCCN(C)C)n3ccc4cc(OC)c(OC)cc4c23)cc1OC	-47	-	-	-	-
CC(C)(C)OC(=O)NCc1nnc(-c2cc3ccccc3[nH]2)o1	-	-	-	-	-
COc1ccc(CCN(C)C2CCCN(S(=O)(=O)c3ccccc3F)C2)cc1OC (centres undefined)	-32	-	-	-	-
Cn1c(N)c(C(=O)CSc2nnc(NC3CCCCC3)s2)c(=O)n(C)c1=O	-	-	-	-	-
CCc1ccccc1N(CC)C(=O)c1c(C)oc2ncnc(N3CCOCC3)c12	-	-	-	-	-
SMILES	D1 antagonist	TRHR ag	D1 potentiator	TRHR enhancer	D1 agonist
CC(=O)c1ccc(NC(=O)C(C)OC(=O)C2CCN(c3ccc(C(F)(F)F)cn3)CC2)cc1 (centres undefined)	-30.1	-	-	-	-
Cc1nn(Cc2ccc(Br)cc2)c(C)c1NC(=O)c1nn(C)cc1Cl	-39	-	-	31	-
Cc1cc(Nc2ccccc2Cl)n2nc(-c3ccco3)nc2n1	-	-	-	-	-
COc1ccc(C(=O)c2sc(Nc3ccccc3)nc2C)cc1	-	-	-	-	-
O=C(O)c1cccc(-c2noc(-c3ccccc3F)n2)c1	-	-	-	-	-
Cc1ccc(OCC(=O)Nc2sc3c(c2C(N)=O)CCCC3)c(C(C)(C)C)c1	-39	-	-	-	-
COC(=O)c1cccc(C(=O)N2CCCC(CCC(=O)N(C)CCc3ccccn3)C2)c1 (centres undefined)	-	-	-	-	-
